From PubChem BioAssay (EPA / NIEHS)
Calls of active or inactive are those of the source. Rule for the calls: active = hit-call score of the fitted dose curve at least 0.9, where 1 is the maximum; inconclusive = response in the unintended direction; inactive = score below 0.9.

Target: PGR (gene 5241) (UniProt P06401)
Assay: TOX21_PR_BLA_Followup_Antagonist_ratio: Tox21 HEK293 Progesterone Receptor (PR) Antagonism Beta-lactamase Follow-Up Assay, Ratio (AID 2283934)
Description: TOX21_PR_BLA_Followup is a secondary assay for specificity for the TOX21_PR_BLA_Agonist assay. To differentiate true PR agonists from cytotoxic substances, this follow up assay is multiplexed with a cell viability assay. The compounds were also tested for auto fluorescence that may interfere with the biological target readout resulting in potential false positives and/or negatives. To identify the compounds that stimulate PR signaling, a PR-UAS-bla GripTite cell line i.e. PR-UAS-bla HEK293T (Invitrogen, Carlsbad, CA, USA) containing a beta-lactamase reporter gene under the control of an UAS response element was used to screen Tox21 10K compound library. The cytotoxicity of the Tox21 compound library against the PR-bla cell line was tested in parallel by measuring the cell viability using CellTiter-Glo assay in the same wells. TOX21_PR_BLA_Followup_Antagonist_ratio is an assay readout measuring reporter gene via receptor activity and designed using inducible reporter (beta lactamase induction) detected with GAL4 b-lactamase reporter gene. The signal is derived from the ratio of cleaved (ch2) to uncleaved (ch1) reporter gene substrate used as the measure of target activity.Data from the assay component TOX21_PR_BLA_Followup_Antagonist_ratio was analyzed into 1 assay endpoint. This assay endpoint, TOX21_PR_BLA_Followup_Antagonist_ratio, was analyzed in the positive analysis fitting direction relative to DMSO as the negative control and baseline of activity. Using a type of inducible reporter, measures of receptor for gain-of-signal activity can be used to understand the reporter gene at the pathway-level as they relate to the gene NR3C3. Furthermore, this assay endpoint can be referred to as a primary readout, because this assay has produced multiple assay endpoints where this ratio serves a reporter gene function to understand target activity. To generalize the intended target to other relatable targets, this assay endpoint is annotated to the nuclear receptor intended target family, where the subfamily is steroidal.
Assay Protocol: PR-UAS-bla HEK293T cells were dispensed at 3,000 cells/4 uL of assay medium containing 2% charcoal stripped FBS per well into black wall/clear-bottom 1536-well plates using a Multidrop Combi (ThermoFisher Scientific, Waltham, MA) dispenser. After the assay plates were incubated at a 37C and 5% CO2 for 6 hr, 23 nL of compounds dissolved in DMSO, positive controls or DMSO only was transferred to the assay plate by a Pintool station (Kalypsys, San Diego, CA), followed by addition of 1 uL (1nM as final concentration) of Promegestone (R5020) in assay medium using a BioRAPTR FRD (Flying Reagent Dispenser, Aurora Discovery, San Diego, CA). The plates were incubated at 37C and 5% CO2 for 16 hr. Then 1 uL of LiveBLAzer B/G FRET substrate was added using a FRD. After the plates were incubated at room temperature for 2 hours, fluorescence intensity was measured by an Envision plate reader (PerkinElmer, Shelton, CT).

Chain of PGR (gene 5241) (P06401 whole entry, looked up): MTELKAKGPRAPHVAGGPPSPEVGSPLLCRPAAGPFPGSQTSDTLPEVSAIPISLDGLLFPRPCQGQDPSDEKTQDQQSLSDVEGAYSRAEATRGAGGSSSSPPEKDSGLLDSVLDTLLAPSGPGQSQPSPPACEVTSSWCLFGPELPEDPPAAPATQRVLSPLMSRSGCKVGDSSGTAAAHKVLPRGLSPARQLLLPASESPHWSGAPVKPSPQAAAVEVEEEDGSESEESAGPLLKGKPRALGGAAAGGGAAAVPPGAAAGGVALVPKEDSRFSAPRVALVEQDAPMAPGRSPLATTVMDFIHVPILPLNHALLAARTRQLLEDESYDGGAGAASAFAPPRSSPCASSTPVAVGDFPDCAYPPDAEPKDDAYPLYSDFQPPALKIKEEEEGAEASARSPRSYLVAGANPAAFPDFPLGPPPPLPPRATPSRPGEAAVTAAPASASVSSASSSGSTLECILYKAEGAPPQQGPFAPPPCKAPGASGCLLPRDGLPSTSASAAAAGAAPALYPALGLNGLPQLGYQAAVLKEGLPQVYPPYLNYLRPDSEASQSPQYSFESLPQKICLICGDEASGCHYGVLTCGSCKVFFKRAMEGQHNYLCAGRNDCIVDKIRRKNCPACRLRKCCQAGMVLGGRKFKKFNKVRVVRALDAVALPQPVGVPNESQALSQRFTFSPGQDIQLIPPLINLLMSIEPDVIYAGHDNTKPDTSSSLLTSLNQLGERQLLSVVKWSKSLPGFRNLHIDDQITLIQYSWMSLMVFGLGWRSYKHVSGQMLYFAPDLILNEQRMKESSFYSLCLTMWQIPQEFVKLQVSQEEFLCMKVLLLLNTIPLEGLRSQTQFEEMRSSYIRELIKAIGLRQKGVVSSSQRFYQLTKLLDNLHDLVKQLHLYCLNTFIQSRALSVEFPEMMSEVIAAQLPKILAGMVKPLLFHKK

| SMILES | AC50 | outcome |
| --- | --- | --- |
| Nc1ccc(-c2ccccc2)cc1 | 22.3 µM (active) | – |
| CC(C)(C1CCC(O)CC1)C1CCC(O)CC1 (configuration not stated) | – | inactive |
| O=[N+]([O-])c1ccc(Nc2ccccc2)cc1 | 11.4 µM (active) | – |
| CC(O)(CS(=O)(=O)c1ccc(F)cc1)C(=O)Nc1ccc(C#N)c(C(F)(F)F)c1 (configuration not stated) | 5.64 µM (active) | – |
| CC(C)CC(C)(c1ccc(O)cc1)c1ccc(O)cc1 | 12.7 µM (active) | – |
| O=S(=O)(Oc1ccc(Cl)cc1)c1ccc(Cl)cc1 | – | inactive |
| CCCSP(=S)(OCC)Oc1ccc(Cl)cc1Cl (configuration not stated) | 22.6 µM (active) | – |
| CCCSP(=S)(OCC)Oc1ccc(SC)cc1 (configuration not stated) | – | inactive |
| CCOP(=S)(OCC)Oc1ccc(Cl)cc1Cl | 33.2 µM (active) | – |
| Cc1ccccc1OP(=O)(Oc1ccccc1C)Oc1ccccc1C | 39.9 µM (active) | – |
| O=S(=O)(c1ccc(Cl)cc1)c1cc(Cl)c(Cl)cc1Cl | 27.3 µM (active) | – |
| OC(c1ccc(Cl)cc1)(c1ccc(Cl)cc1)c1cccnc1 | 29.3 µM (active) | – |
